This passage reports growth results from PubChem BioAssay (NCI).

The test system of the test is HL-60(TB) leukemia. As to the kind of experiment: NCI-60 one-dose screen, 48 h (100 = growth as untreated, 0 = no growth, -100 = all killed). The settings on record: 10 µM unless noted.

The panel holds about 83,000 compounds, 20% with a hit somewhere; the sample as a whole holds those more often.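 Single-dose data. Exposure time 48 hours. Values below 10 considered active.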 Unmarked numbers belong to inactive results. Calls of active or inactive are those of the source.

With `CCOc1ncc([N+](=O)[O-])c(OCC)n1`, the growth was 108%.
With `Cc1csc(-c2nnc(Nc3ccc(Oc4ncccc4-c4ccnc(N)n4)cc3)c3ccccc23)c1` the figure was 12.9%; with `COc1cc(/C=C/c2nnc(-c3cc(-c4ccccc4)n[nH]3)o2)cc(OC)c1OC`, 75.1%.
For `NC(=O)c1c(NC(=O)/C=C/c2cccs2)sc2c1CCC(=O)C2`, the growth is 2.8% (active).
Under `CC1(C)OC2C(CO)OC(n3ccc(=O)[nH]c3=O)C2O1` (configuration not stated) stands 105%.
In the case of `Fc1cnc(NC2CC2)nc1-c1cnc2ccc(N3CCOCC3)cn12`, the growth was -15.5% (active).
Under `CC(C)(C)c1cc(/C=N\NC(=O)/C=C/C=C/c2ccc3c(c2)OCO3)c(O)c(C(C)(C)C)c1` stands 84.1%.
`NCCCN(CCCN)CCCNCc1c2ccccc2c(CNCCCN(CCCN)CCCN)c2ccccc12`: the growth was 100%.
Under `COc1ccc(C(=O)CSc2nnc(-c3cc(-c4ccccc4)nc4ccccc34)o2)cc1` stands 111%; under `C#CCC1(c2ccc(F)c(F)c2)NS(=O)(=O)c2ccccc21` (configuration not stated), 89.2%.
With `CCC(C)C(N)C(=O)NC(CC(N)=O)C(=O)NC(CC(C)C)C(=O)NC(CCCCN)C(=O)NC(C)C(=O)NC(CC(C)C)C(=O)NC(C)C(=O)NC(C)C(=O)NC(CC(C)C)C(=O)NC(C)C(=O)NC(CCCCN)C(=O)NC(CCCCN)C(=O)NC(C(=O)NC(CC(C)C)C(N)=O)C(C)CC` (configuration not stated) the figure was 56.1%; with `FC(F)(F)c1cccc(Nc2nc(-c3ccccc3)nc3ncccc23)c1`, -57.8% (active); with `CC(Sc1nc2sc3c(c2c(=O)n1-c1ccc(Cl)cc1)CCCC3)C(=O)Nc1nc(-c2ccc(Br)cc2)cs1` (configuration not stated), 98.6%.
With `O=C(O)CC1Cc2ccccc2C1C(=O)O` (configuration not stated) the figure was 65%.
On to `CCNS(=O)(=O)c1ccc(C)cc1`, for which the growth is 72%.
Under `COC(=O)c1ccc2[nH]c(O)c(C(=Nc3ccc(N(C)C(=O)CN4CCN(C)CC4)cc3)c3cccc(OC)c3)c2c1` stands -35.9% (active).
With `NC1=C(/C(N)=N/O)C(c2ccccc2)c2ccc3ccccc3c2O1` (configuration not stated) the figure was -19% (active); with `COc1ccc2nc(NC(=O)c3cc(-c4ccc(F)cc4)n4nc(-c5ccccc5)cc4n3)sc2c1`, 98.7%.
Under `NS(=O)(=O)c1ccc(CCn2c(SCC(=O)N/N=C/c3cc4ccccc4[nH]3)nc3ccccc3c2=O)cc1` stands 35.2%; under `CN1CCN(c2nc(Nc3ccc(O)cc3)nc3ccccc23)CC1`, 61.4%; under `COc1ccc(OC)c(Nc2nc3nonc3nc2Nc2cccc(Br)c2)c1`, -14.1% (active).
As to `COC(=O)c1c2c(c(C)[n+]([O-])c1C)C(=O)C=C(NCc1ccccc1)C2=O`, the growth is -31.4% (active).
Under `CC(C)NCC(O)COc1ccc(CCOCC2CC2)cc1` (configuration not stated) stands 92.8%; under `Fc1ccc(Nc2ccc3cc(OCCCN4CCOCC4)ccc3n2)cc1F`, 75.4%; under `O=C(O)c1cn(C2CC2)c2cc(N3CCN(C(=O)C[n+]4ccccc4)CC3)c(F)cc2c1=O`, 112%.
In the case of `Nc1nc2ccc(CNc3ccc(C(=O)NC(CC(=O)O)C(=O)O)cc3)cc2c(=O)[nH]1` (configuration not stated), the growth was 4.48% (active).
On to `Cc1ccc(S(=O)(=O)O)c(C)c1`, for which the growth was 100%.
On to `O=C(NNC(=O)c1nc2cc(F)ccc2n2cccc12)c1cnccn1`, for which the growth was 17.8%.
With `COc1ccc(CN2CCc3c(Sc4ccccc4)nc(N)nc3C2=O)c(OC)c1` the figure was 14.3%; with `COc1ccc2c(c1)C(=O)c1c-2c(OCCCN(C)C)nc2cc(Br)ccc12`, 98.4%.
`CC[N+](CC)(CCCC(C)[N+]1(Cc2ccccc2)C(C)=CC=C1C)Cc1ccccc1` (configuration not stated): the growth was 37.1%.
Consider `NCCn1cc(-c2nc(-c3c[nH]c4ncccc34)cs2)c2cc(Br)ccc21`, for which the growth was 51.1%.
Turning to `Cc1ccc(NCN2C(=O)c3ccccc3C2=O)c(C)n1`, the growth is 97.8%.
With `COc1ccc(-c2nc3sc(-c4ccccc4)cn3n2)cc1` the figure was 67.4%; with `CNC(=O)c1ccccc1Oc1nc(Nc2cc(OC)c(OC)c(OC)c2)ncc1Br`, 53.2%; with `CC1(C)NC(=S)NC1=O`, 89.9%.
Under `C[C@@]1(N2C(=O)OC[C@@H]2c2ccccc2)C(=O)N([C@H](CC(=O)N2CCC(N3CCCCC3)CC2)C(=O)NCc2cccc(C(F)(F)F)c2)[C@@H]1/C=C/c1ccccc1` stands 81%.
With `CCCCCCN(CCCCCC)CCC(O)c1ccc2ccccc2c1` (configuration not stated) the figure was 42.4%; with `COCCOCCCl`, 110%.
With `O=C(N/N=C/c1ccc(O)cc1O)c1cccc(Nc2ccnc(C(F)(F)F)c2)c1`, the growth was 8.21% (active).
With `N#Cc1c(-c2ccc(F)cc2)nc(N/N=C/c2c[nH]c3ccccc23)nc1N1CCOCC1` the figure was 2.62% (active); with `Cn1c(C#N)ccc1-c1ccc(F)c(NC(=O)c2ccc(F)cc2)c1`, 60%.
For `CCN1CCC(CCOC)(CN2c3ccccc3Sc3ccc(Cl)cc32)C1` (configuration not stated), the growth is 58.5%.
Under `COc1ccc(Cn2cc(Cn3cc(C=C4C(=O)NC(=O)NC4=O)c4ccccc43)nn2)cc1` stands 82.6%.
For the molecule `CC(C)(C)C(=O)Nc1nc2c(s1)CCc1ccn(S(=O)(=O)c3ccccc3)c1-2`, the growth is 70%.
Under `CSC1=CC(=O)c2ccccc2C1=O` stands -49.5% (active).
On to `O=C([C@@H](COCc1ccccc1)N1C(=O)[C@@H](N2C(=O)OC[C@@H]2c2ccccc2)[C@H]1/C=C/c1ccccc1)N1CCC(CCN2CCCCC2)CC1`, for which the growth is 64.5%.
In the case of `COc1cccc(-c2nc3sccn3c2-c2ccnc(NCCCNS(=O)(=O)c3cccc(Cl)c3)c2)c1`, the growth is -9.87% (active).
With `Cc1cccc2nc3c(n12)C(=O)C(=O)c1ccccc1-3`, the growth was 77.4%.
Regarding `O=C(O)CC(C(=O)O)/C(=C\c1ccccc1)c1ccccc1` (configuration not stated), the growth was 107%.
With `Cc1ccc(/C=C/c2c(C(=O)/C=C/c3ccccc3)c(C)nc3ccccc23)cc1` the figure was 14.8%; with `Oc1ccc(N=Nc2ccccn2)c(O)c1`, -37.3% (active).
Take `c1ccc2c(-c3c[nH]c4ccccc34)c3c(cc2c1)[nH]c1ccccc13`: the growth was 51.5%.
Turning to `COc1ccc(CNCCCN2C(=O)c3ccc4c5c(ccc(c35)C2=O)C(=O)N(CCCNCCCCNCCCN)C4=O)c(OC)c1OC`, the growth is 26.2%.
Under `CC(C)Cc1ccc([C@H](C)C(=O)O)cc1` stands 92.9%; under `CN(CCC(=O)c1ccccc1)CCC(=O)c1ccccc1`, 75.4%; under `COc1ccc(C2=C(Br)C(=O)c3nc(C)ccc3C2=O)cc1`, 66.2%.
